Rows were chosen to be rich in hits. Some 3% of all compounds tested hit in one or more screens of this group.
ALOX12 inhib = inhibitors of human 12-lipoxygenase (ALOX12) | actives 0.12% (n = 150,000) | Potency, µM (highest dose often 57.1 µM), without a hit: at the top dose activity change, negative = inhibition, most hits filed as inhibitors | AID 1452 | purified 12-hLO, xylenol orange hydroperoxide absorbance; further: potency means the concentration at half of the fitted maximal effect; nearly all actives have a fitted effect of over 55% in size
Target sequence (P18054 whole entry, looked up): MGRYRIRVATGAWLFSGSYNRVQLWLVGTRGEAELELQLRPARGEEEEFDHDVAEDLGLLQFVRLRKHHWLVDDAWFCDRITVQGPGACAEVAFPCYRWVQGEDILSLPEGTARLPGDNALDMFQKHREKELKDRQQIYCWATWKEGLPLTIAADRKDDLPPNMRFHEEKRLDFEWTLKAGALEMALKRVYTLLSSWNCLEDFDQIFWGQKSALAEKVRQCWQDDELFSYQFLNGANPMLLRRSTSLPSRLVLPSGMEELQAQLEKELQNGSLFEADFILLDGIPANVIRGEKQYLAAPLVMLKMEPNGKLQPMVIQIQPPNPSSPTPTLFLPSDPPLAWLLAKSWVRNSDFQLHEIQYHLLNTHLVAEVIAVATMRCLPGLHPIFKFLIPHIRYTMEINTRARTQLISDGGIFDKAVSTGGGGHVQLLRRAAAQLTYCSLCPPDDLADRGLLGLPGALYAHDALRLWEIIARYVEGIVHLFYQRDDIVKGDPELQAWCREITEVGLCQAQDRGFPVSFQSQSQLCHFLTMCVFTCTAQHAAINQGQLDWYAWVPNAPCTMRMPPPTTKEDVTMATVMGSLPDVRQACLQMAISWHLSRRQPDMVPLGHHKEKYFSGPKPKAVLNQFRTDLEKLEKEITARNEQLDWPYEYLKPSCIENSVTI
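Hydroperoxide formation by human 12-lipoxygenase from 40 uM arachidonic acid was followed colorimetrically via ferric-xylenol orange complex, using the 573/405 nm absorbance ratio. Enzyme concentration was 150 nM, with 30 min reaction at room temperature.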
IMPase inh = membrane-permeable compound that blocks inositol monophosphatase. P97697. CHO-M1 cells, IP1 accumulation, HTRF TR-FRET ratio. inhibition (IP1 accumulation), % at 46.1 µM. 120,000 tested, under 10 active. AID 901; active means well fitted curve in the direction sought with a large enough effect in the signal ratio, not every such curve was filed as active; inconclusive means small, poorly fitted or top-dose-only effect, or a change in a side signal; inactive means no such curve, though single readings can be large or run the other way; the % refers to the signal ratio;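 further: cells stimulated with carbachol in lithium chloride buffer; plate controls were DMSO basal wells for no effect and reference inhibitor wells for full effect; higher means more IMPase inhibition seen as more IP1 and lower FRET ratio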
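Seeded CHO-M1 cells were dosed with compound at up to 46 uM, stimulated with carbachol for 30 min, then lysed in IP-One detection reagents. Higher IP1 lowers the TR-FRET signal.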
ALOX15B inhib = 15-hLO-2 (ALOX15B) enzyme inhibition; purified 15hLO-2, xylenol orange hydroperoxide absorbance; Potency, µM (doses to about 57.1 µM), inactives show at the highest dose activity change, negative = inhibition, actives largely listed as inhibitors; O15296; actives 0.56% (n = 110,000); AID 881; further: potency means the concentration at half of the fitted maximal effect; nearly all actives have a fitted effect of over 60% in size
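Purified human 15hLO-2 (50 nM final) preincubated with compounds 15 min at room temperature in 25 mM Hepes pH 7.5, 0.01% Triton X-100, then 45 uM arachidonic acid added for 90 min; hydroperoxide detected via ferrous/xylenol orange, 573/405 nm absorbance ratio.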
PNC inhibitor = blocks assembly of the perinucleolar compartment; PC3M PTB-GFP, PNC prevalence imaging, 16 h; stronger effect = lower value; activity change (PNC), negative = inhibition, % at 10 µM; actives 3.1% (n = 140,000); AID 2417;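 active means readout at or below -70, meaning at least 70% loss of cells showing the perinucleolar compartment, a nuclear body marking cancer cells; inconclusive means readout between -30 and a set limit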;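 further: plate controls were DMSO wells for no effect and camptothecin positive control wells for full effect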
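PC3M cells stably expressing PTB-GFP, 750–1000 cells/well, treated 16 h at 37 °C with compound (23 nl of library stock), in duplicate. After paraformaldehyde fixation and Hoechst stain, imaged at 20x; PNC prevalence scored by image analysis.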
The depositor's hits bear a star; u = inconclusive; x = no result shown. Unless noted, the call rests on the fitted dose curve; in most records, active means well fitted curve in the direction sought with a large enough effect; inconclusive means small, poorly fitted or top-dose-only effect, or another doubt; inactive means no such curve, though single readings can be large; an effect the other way counts as inactive or inconclusive. Unless noted, on the % scale 0 is the no-effect control and ±100 the full control effect.

SMILES	ALOX12 inhib	IMPase inh	ALOX15B inhib	PNC inhibitor
CSc1nnc(Cn2c(=O)sc3ccccc32)n1-c1ccccc1	0%	-3	-12%	-106*
COC(=O)c1ccccc1NC(=O)c1ccccc1SC	-7%	-5	x	18
CCc1ccc(/C=N/NC(=O)c2cc(-c3ccncc3)nc3ccccc23)s1	3%	x	x	-110*
COc1cc(C=O)ccc1OCCOCCOc1ccccc1Cl	-10%	-6	1%	2
O=C(CCn1c(=O)c2sccc2n(CC(=O)OCc2ccccc2)c1=O)NCc1ccccc1	-2%	4	-4%	-9
O=C(Nc1sc2c(c1-c1nc3ccccc3[nH]1)CCCC2)C1CCCC1	0%	10	23%	u
O=C(N/N=C1\CCc2ccccc21)c1ccccc1O	13%	3	x	u
COC(=O)CCCCC1SCC(NC(=O)OC)C1NC(=O)OC (configuration not stated)	2%	4	-4%	-86*
CCOC(=O)C(C(=O)OCC)C1CCS(=O)(=O)C1 (configuration not stated)	-6%	10	x	-100*
Cc1ccccc1NS(=O)(=O)c1ccc(F)cc1	-1%	-2	1%	-97*
CCN(CC)S(=O)(=O)c1ccc(Cl)c(NC(=O)c2ccccc2C)c1	7%	8	x	85
COc1ccc(Nc2nc(N)nc(CSc3nnc(N)s3)n2)cc1	0%	0	4%	-96*
Oc1ccccc1C1Nc2cccc3cccc(c23)N1	u	4	2µM*	60
COc1cccc(CNC(=O)c2cc3oc4ccccc4c3n2C)c1OC	-7%	-1	11%	-106*
CCCCNc1nc(C)nc2c1nc(-c1ccccc1)n2CCCN1CCCCC1C (configuration not stated)	1%	x	53%	x
CC(C)(C)OC(=O)N[C@@H](Cc1ccccc1)c1nnc(S(=O)(=O)Cc2cccc(F)c2)o1	-13%	14	u	-107*
CCOC(=O)c1c(C)nc2ccc(Cl)cc2c1-c1ccccc1	-1%	x	x	-14
O=C(CSc1nc(-c2ccccc2)cc(=O)[nH]1)N1CCOCC1	-2%	-3	3%	u
COc1ccc(CCNc2nc(-c3sc(N)nc3C)cs2)cc1OC	-2%	-1	27%	-108*
COc1ccc(S(=O)(=O)N2c3cc(Cl)ccc3Oc3nc4ccccc4nc32)cc1	1%	-10	x	-100*
C=CCn1c(-c2ccc(Cl)cc2)c[nH]c1=S	-2%	1	u	-7
O=C(NCc1cccs1)c1cnc2sccn2c1=O	3%	-4	2%	u
CCCCNCc1cc(OC)c(OCC(N)=O)cc1Br	1%	-3	x	-100*
COc1ccc(NC(=S)Nc2ccc(Oc3ccccc3)cc2)cc1	-17%	-1	u	46
c1ccc(CNc2ncncc2-c2ccc3c(c2)OCO3)cc1	x	x	6%	x
SMILES	ALOX12 inhib	IMPase inh	ALOX15B inhib	PNC inhibitor
CCOC(=O)C1CCN(c2c(NCCN3CCN(c4ccccc4)CC3)c(=O)c2=O)CC1	-5%	-8	x	8
CCOc1cccc(C(=O)Nc2ccc3oc(-c4ccncc4)nc3c2)c1	x	-7	x	x
Nc1ncnc2c1ncn2[C@@H]1O[C@@H](C(=O)NC2CC2)[C@H](O)[C@@H]1O	-2%	1	2%	x
Cc1ccc(-n2c(CCC(=O)O)ccc2-c2cccs2)cc1Cl	x	2	x	x
Cc1csc(NC(=O)C(CC(C)C)NS(=O)(=O)c2ccc3c(c2)oc(=O)n3C)n1 (configuration not stated)	0%	-2	3%	-82*
CCOC(=O)C1CCN(C(=O)CCCCn2c(=O)[nH]c3ccccc3c2=O)CC1	0%	5	x	-15
O=C(C1Cc2ccccc2CN1S(=O)(=O)c1ccc(F)cc1)N1CCCCC1 (configuration not stated)	-4%	10	-2%	48
CCOC(=O)C(C)Sc1nnc2n1C(C)(C)Cc1ccccc1-2 (configuration not stated)	-7%	0	x	-100*
CCN(Cc1ccccc1)C(c1ccccn1)c1nnnn1C1CCCCC1 (configuration not stated)	3%	12	x	-15
